Activity change data for 80 compounds are collected here from PubChem BioAssay AID651724 (National Center for Advancing Translational Sciences (NCATS), 2012).

Molecules are shown by their SMILES. In all, about 340,000 compounds went through this assay and about 1,700 (0.5%) were called active. Roughly 2% stayed inconclusive and do not appear here. Cut-off read from the data, not from the text of the source: active = activity change below about -65%; inconclusive = mostly about -30% to -63%; inactive = weaker than that. For the sample, actives were picked, then their nearest neighbours and some compounds at random.
% is set by controls: 0 for no effect and ±100 for the full control effect.

The test system of this assay is CtBP / adenovirus E1A interaction (AlphaScreen). In words: qHTS Assay for Inhibitors of the CtBP/E1A Interaction. Particulars: AlphaScreen GST-E1A/His-CtBP binding, 1536-well; stronger effect = lower value. The method in brief:
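Protein mix (5X: 125 nM each GST-E1A, His-CtBP) was incubated with pinned compound 2 h at 37 deg C in dark, in 50 mM Tris pH 8.0 buffer with 300 mM NaCl. Glutathione donor and nickel acceptor beads followed; AlphaScreen signal read after 1 h.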
Regarding `CCCCNC(=O)C[C@@H]1C[C@@]2(C(=O)OC)CC(C)(C)CC=C2N(Cc2ccco2)C1=O`, the activity change is 2.24% (inactive).
As to `O=C(NCCc1ccco1)c1nn(Cc2ccccc2)c(=O)c2ccccc12`, the activity change was -2.1% (inactive).
The result for `Cc1cc([N+](=O)[O-])ccc1NC1CCCC1` reads -0.0944% (inactive); that for `COc1c(O)ccc2c1CN1CCc3cc4c(cc3C1C2)OCO4` (stereo not given), -66.6% (active); that for `O=C(OCC(=O)N1CCCC1)c1ccc(Cl)nc1`, 2.13% (inactive).
Regarding `CCN1CCN(C(c2cccnc2)c2cc(Cl)c3cccnc3c2O)CC1` (stereo not given), the activity change is -99.3% (active).
The same measure for `CCOC(=O)N1CCN(C(=O)CSc2nc(=O)n3cccc(C)c3n2)CC1`: -4.84% (inactive).
The result for `CCOC(=O)c1cc(-c2sc(NC(=O)c3ccccc3)nc2C)n(Cc2ccccc2)n1` reads 0.44% (inactive); that for `COc1ccc([C@H]2CC(=O)C[C@@H](CCn3cc(CC4CCCC4)nn3)O2)cc1`, -3.9% (inactive); that for `O=C(COc1cc2oc(=O)c3c(c2cc1Cl)CCC3)NCCCN1CCOCC1`, -65.9% (active).
For `CC(=O)Nc1cccc(-c2cc(NC=O)c3ncc(-c4ccc(F)c(Cl)c4)n3c2)c1`, the activity change is 6.58% (inactive).
Regarding `COc1ccc(C(C)(C)C)cc1NC(=O)CN(C)C1=NS(=O)(=O)c2ccccc21`, the activity change was 2.94% (inactive).
The result for `CNC(=S)N1CCN(c2ccccn2)CC1` reads 5.96% (inactive); that for `O=C(CC(CC(=O)c1ccccc1)c1ccco1)c1ccccc1`, 4.89% (inactive); that for `COc1ccc(/C=N/N(C)C2=NS(=O)(=O)c3ccccc32)cc1OC`, -89.3% (active).
The result for `CCOC(=O)c1nc(Nc2ccc(C(=O)OC)cc2)c2ccccc2n1` reads -86.6% (active); that for `CCN(CC)C(=O)C1=C(C)N(Cc2ccccc2)C(=O)C(CC(=O)NC(c2ccccc2)c2ccccc2)C1` (stereo not given), -5.91% (inactive).
The result for `CCCS(=O)(=O)NC(=O)C1(C)CCCN(C(=O)c2ccnc(Cl)c2)C1` (stereo not given) reads -15.6% (inactive).
Consider `O=C(NCCCc1ccccc1)C(=O)NCC1OCCN1S(=O)(=O)c1ccccc1` (stereo not given), for which the activity change is 22.6% (inactive).
Turning to `Cc1ccc(S(=O)(=O)N2CCCCC2)cc1NC(=O)CCNC(=O)c1ccccc1Cl`, the activity change is 2% (inactive).
The same measure for `C/C(=N\NC(=O)c1ccccc1F)c1ccccn1`: -97.9% (active); for `CC(=O)Nc1cc(-c2ccc(N3CCN(C)CC3)cc2)cn2c(-c3ccc(F)cc3)cnc12`: -22% (inactive).
The result for `O=C(COC(=O)COc1cc(Cl)c(Cl)cc1Cl)NC1CC1` reads -0.684% (inactive); that for `O=c1[nH]c(NCCO)nnc1Cc1ccc(Cl)cc1`, 0.739% (inactive).
For the compound `COCCCNC(=O)c1cccc2c(-c3ccc(O)c(OC)c3)coc12`, the activity change is -18.4% (inactive).
Turning to `CC1CCN(C(=O)CSc2nnc(-c3ccco3)n2N)CC1`, the activity change is 1.76% (inactive).
The same measure for `Cc1ccc2cccc([N+](=O)[O-])c2n1`: -11.4% (inactive); for `O=C(OCC(=O)N1CCCCCC1)c1cnc(Cl)c(Cl)c1`: -78.7% (active).
The result for `COc1ccc(C(C(=O)NCc2ccccc2)n2c(=O)c(-c3ccccc3)nc3ccccc32)cc1` (stereo not given) reads 0% (inactive); that for `Cc1c(NC(=O)COC(=O)/C=C/c2cccc(F)c2)c(=O)n(-c2ccccc2)n1C`, 0.516% (inactive); that for `C=CCOCCN(C)C1=NS(=O)(=O)c2ccccc21`, 0.314% (inactive).
For the compound `Cc1ccc(C(=O)N/C(=C\c2cccs2)C(=O)NCCc2ccccn2)cc1C`, the activity change was -19.9% (inactive).
The same measure for `CCOC(=O)N1CCN(C(=O)C[C@@H]2C[C@@]3(C(=O)OC)CCCCC=C3N(CCC3=CCCCC3)C2=O)CC1`: -2.03% (inactive); for `Cc1cc(Nc2ccc(C(=O)N3CCCCC3)cc2)c2cccc(C)c2n1`: 1.83% (inactive); for `CC(=O)Nc1cc(-c2ccccc2N(C)C)cn2c(-c3ccc(F)c(Cl)c3)cnc12`: -22.9% (inactive).
Turning to `CC(=O)Nc1cccc(-c2ccnc3c2CC(C)(C(=O)NCc2ccco2)O3)c1` (stereo not given), the activity change was -10.5% (inactive).
The same measure for `COc1ccc(-c2ccc(CN3C(CC(C)C)C(=O)N(Cc4cn(CC5CCCCC5)nn4)CCS3(=O)=O)cc2)cc1` (stereo not given): -0.831% (inactive); for `COc1cccc(NC(=O)CN(C)C(=O)c2cc(Cl)nc3ccccc23)c1`: -3.92% (inactive); for `COc1ccc(Br)cc1/C=N/Nc1ccc(Cl)c(C(=O)O)c1`: -2.31% (inactive).
Consider `Cc1ccsc1C(=O)N/N=C/c1ccc([N+](=O)[O-])cc1`, for which the activity change is -4.19% (inactive).
The result for `Cc1ccc(S(=O)(=O)N2CCC(N3CCCCCC3)CC2)cc1` reads -10.9% (inactive); that for `CCOC(=O)C=Cc1ccc(C(=O)OCC)[nH]1`, 1.94% (inactive).
The same measure for `Cc1ccc(NC(=O)C2CC(=O)N(c3ccc4c(c3)OCCO4)C2)cc1S(=O)(=O)N1CCCCCC1` (stereo not given): -5.1% (inactive); for `CC(=NNC(=S)N1CCCCCC1)c1ccccn1`: -89.7% (active); for `CC(=O)NC(c1cccc(F)c1)c1nc(-c2cccc(F)c2)cs1` (stereo not given): 6.59% (inactive).
Turning to `CSCCC(c1nnnn1Cc1ccccc1)N1CCN(C/C=C/c2ccccc2)CC1` (stereo not given), the activity change was -18.4% (inactive).
The result for `COc1cccc(/C=N/NC(=O)c2[nH]nc3c2CCc2ccccc2-3)c1O` reads -67.1% (active); that for `CCN(CC)C(=O)C1=C(C)N(Cc2ccc(F)cc2)C(=O)C(CC(=O)NCc2cccc3ccccc23)C1` (stereo not given), -2.72% (inactive).
The result for `CCc1nc2ccc(C(=O)Nc3cccc(OC)c3)cn2c1N(CCC(C)C)CCN(C)C` reads -9.75% (inactive).
The result for `Clc1cccc(Cc2c(-c3cccc(Cl)c3)nc3ccc(Cl)cn23)c1` reads 0.333% (inactive); that for `CCOC(=O)N1CCN(C(c2ccnc3ccccc23)c2nnnn2-c2c(C)cccc2C)CC1` (stereo not given), 0% (inactive); that for `COc1cc(OC)c(/C=N/NC(=O)c2ccc([N+](=O)[O-])cc2)cc1Br`, -0.151% (inactive).
For `O=C(Nc1ccc(Cl)c(C(F)(F)F)c1)C1Cc2c(-c3ccccc3Oc3ccccc3)ccnc2O1` (stereo not given), the activity change was -3.42% (inactive).
Consider `COc1ccccc1-c1cc2nc(NCc3cccc(Cl)c3)ccn2n1`, for which the activity change was 3.38% (inactive).
The result for `O=C1c2ccccc2C(=O)c2c1cccc2N1CCN(CCO)CC1` reads -25.7% (inactive).
The same measure for `O=c1ccc2c(-c3ccccc3S(=O)(=O)O)c3ccc(O)c(O)c3oc-2c1O`: -78.5% (active); for `COc1ccc(C(=O)N2CCCCC2c2cc(C(=O)Nc3ccc(F)c(Cl)c3)no2)cc1` (stereo not given): -5.81% (inactive).
Regarding `NC(=S)NN=Cc1ccc(OC(=O)COc2cc(Cl)c(Cl)cc2Cl)cn1`, the activity change was -89.3% (active).
The result for `COc1ccc(-c2coc3c(C(=O)NC(C)C)cccc23)c(C)c1` reads -12.9% (inactive); that for `CC(C)C[C@@H](COCc1ccc(Cl)cc1)N1CCN(C(=O)c2ccc(Cl)cc2Cl)CCC1=O`, 0% (inactive).
As to `COc1ccc2ccccc2c1/C=N/NC(=O)c1cc(C)[nH]n1`, the activity change was -8.94% (inactive).
The result for `Cc1cc(=O)oc2c(C)c(OCC(=O)NCCN3CCOCC3)ccc12` reads 0.132% (inactive).
The same measure for `S=C(NN=Cc1ccccn1)Nc1ccccn1`: -73.6% (active).
The result for `O=C(CSc1nc2ccccc2o1)N1CCN(c2ccc(Cl)cc2)CC1` reads -0.51% (inactive).
Regarding `CCCCC(=O)N(C)c1c(CC)nc2c(OCc3ccc(S(C)(=O)=O)cc3)cccn12`, the activity change was 0.375% (inactive).
`CCCCCNC(=O)C1C(=O)Nc2ccccc2C(=O)N1C(C)(C)C` (stereo not given): the activity change is -0.209% (inactive).
Turning to `Cc1cccc(C)c1NC(=S)N1CCCCCC1`, the activity change is 3.43% (inactive).
Take `Cc1nc2ccccc2nc1N/N=C/c1ccc(O)cc1O`: the activity change was -92.6% (active).
`CCc1ccc(/C=N/NC(=O)c2nnn(-c3nonc3N)c2CN2CCc3ccccc32)cc1`: the activity change is -23.8% (inactive).
The result for `O=C(CSc1nc2ccccc2o1)N/N=C/c1ccccc1C(=O)O` reads -92.7% (active); that for `Cc1cc(Nc2ccc(N3CCOCC3)cc2)c2cccc(C)c2n1`, -16.1% (inactive); that for `COc1ccc(Cl)cc1-c1cc(C(=O)Nc2cc(OC)c(OC)c(OC)c2)[nH]n1`, 4% (inactive).
For the compound `CCCOc1ccc(F)cc1-c1cc(C(=O)NCc2ccc(F)cc2)[nH]n1`, the activity change is 0% (inactive).
The same measure for `C[C@@H]1CN([C@@H](C)CO)C(=O)c2cc(Br)cnc2O[C@H]1CN(C)Cc1ccc(-c2ccccc2)cc1`: -2.2% (inactive); for `CC(=O)Nc1cccc(-c2ccnc3c2CC(C)(C(=O)NCc2ccccc2)O3)c1` (stereo not given): 0.959% (inactive).
The same measure for `COC(=O)c1ccc(NC(=O)CSc2nc(N)c(NC(=O)c3ccc(Br)o3)c(=O)[nH]2)cc1`: -65.1% (active).
The result for `O=C(NCCOc1ccccc1)c1ccccc1F` reads 0.486% (inactive); that for `N#CCCN(C(=S)Nc1ccc(Cl)c(Cl)c1)C1CCCCC1`, 0% (inactive); that for `CC1CCCC(NC(=O)COC(=O)c2ccccc2C(=O)N(C)C2CCCCC2)C1C` (stereo not given), -2.61% (inactive).
With `Cc1cc(O)ccc1-c1cc(C(=O)NCc2cc(C(F)(F)F)cc(C(F)(F)F)c2)[nH]n1`, the activity change was 0.488% (inactive).
